Laboratory results from PubChem BioAssay AID2057 (The Scripps Research Institute Molecular Screening Center, 2009).
About 2,100 (0.66%) of roughly 320,000 compounds were called active. This is one part of a sample in which actives are shown more often than they occur. Values without a mark were called inactive.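 The calls were made as follows: active = inhibition above the mean inhibition of all tested compounds plus 3 SD, set per campaign (cut at about 40% in these data); inactive = the rest.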

Target: Induced myeloid leukemia cell differentiation protein Mcl-1 (Homo sapiens) (UniProt Q07820)
Sequence (Q07820 whole entry, looked up): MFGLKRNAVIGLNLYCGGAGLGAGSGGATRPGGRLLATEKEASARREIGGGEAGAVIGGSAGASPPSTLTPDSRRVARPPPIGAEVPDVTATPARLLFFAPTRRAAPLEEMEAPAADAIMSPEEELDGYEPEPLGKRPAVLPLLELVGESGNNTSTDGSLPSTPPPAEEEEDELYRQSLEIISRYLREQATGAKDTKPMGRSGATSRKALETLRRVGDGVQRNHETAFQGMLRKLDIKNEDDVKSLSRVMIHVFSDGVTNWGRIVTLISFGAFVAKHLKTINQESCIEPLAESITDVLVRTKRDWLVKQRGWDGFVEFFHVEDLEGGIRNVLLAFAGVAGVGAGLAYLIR
Experiment: MCL1-BIM peptide interaction disruptors – biochemical, fluorescence polarization, primary screen (AID 2057);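 also: 0% = DMSO wells and 100% = unlabeled Bim-BH3 peptide control; higher means more loss of mP so more displacement of Bim peptide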
Settings: GST-MCL1 / FITC-Bim-BH3 fluorescence polarization; at 10.9 µM; active compounds read high

Row | Compound | inhibition
1 | Cc1nn(-c2cc(Cl)ccc2N)c(=O)c2ccccc12 | 0.14%
2 | COc1ccc(CNc2nc3c(c(=O)[nH]c(=O)n3C)n2Cc2ccccc2)cc1 | 5.54%
3 | O=C1CCN(C(=O)Nc2ccccc2)N1 | -0.78%
4 | CCCN(C(=O)c1nc2nccc(C)n2n1)c1c(N)n(Cc2ccccc2)c(=O)[nH]c1=O | 0.15%
5 | CCCn1c(C2CCCN2c2nc(-c3ccc(C)cc3)cs2)nc2cc(Cl)c(N3CCCCC3)cc21 (stereo not drawn) | 75.2% (active)
6 | O=c1[nH]n2c(-c3ccccc3)nc(O)c2c2ccccc12 | -5.68%
7 | CCn1c(SCc2ccccc2)nc2cc(OC)c(OC)cc2c1=O | 3.42%
8 | Cc1cccc(OCC(=O)NCC(=O)N/N=C/c2ccc(N(C)C)cc2)c1 | 5.85%
9 | Cc1ccc(C(=O)Nc2ccc3c(c2)OCO3)cc1S(=O)(=O)N1CCCCC1 | 7.58%
10 | Cc1cc(C)n2nc(C(=O)Oc3ccc4c(c3)OCO4)nc2n1 | 3.36%
11 | COc1ccc(Cl)cc1C(=O)OCC(=O)NCc1cccs1 | -2.56%
12 | CCOc1ncccc1C(=O)N(C)CC(=O)Nc1ccc(F)cc1 | -10.5%
13 | COc1ccc(C(=O)NCCNc2ccc([N+](=O)[O-])cn2)cc1 | -2.53%
14 | Cc1c(CC(=O)N2CCN(C(=O)C3COc4ccccc4O3)CC2)c(=O)oc2c(O)c(O)ccc12 (stereo not drawn) | 57.5% (active)
15 | Cc1c(C)c(C)c(S(=O)(=O)N2CCC3(CC2)OCCO3)c(C)c1C | 6.11%
16 | C=CCOc1cccc(C2C(C(=O)c3ccc(C)o3)=C(O)C(=O)N2CCCn2ccnc2)c1 (stereo not drawn) | -4.11%
17 | Cc1cccn2c(=O)c3cc(C(=O)NCCN4CCOCC4)c(=N)n(Cc4cccnc4)c3nc12 | 46.7% (active)
18 | CCCC1OC23CCCCC2C(C#N)(C#N)C1(C#N)C(=N)O3 (stereo not drawn) | 95.8% (active)
19 | CC1CC(=O)N(CC(=O)Nc2cccc(Cl)c2)c2ccccc2S1(=O)=O (stereo not drawn) | -4.67%
20 | C/C=C\C=C\C(=O)N1CC2(CC(c3cccc(NC(=O)/C(C)=C\C)c3)=NO2)C[C@H]1C(N)=O (stereo partly drawn) | 0%
21 | Nc1cc(N2CCCCCC2)c2nonc2c1[N+](=O)[O-] | 48% (active)
22 | COC(=O)c1cc(OCC(=O)NC2CCCc3ccccc32)cc(C(=O)OC)c1 (stereo not drawn) | 40.6% (active)
23 | O=C(COC(=O)C1CCN(S(=O)(=O)c2ccc3c(c2)OCCO3)CC1)Nc1ccccc1OC(F)F | 0.49%
24 | CC(C)c1csc(CN2CCC(CO)(Cc3ccccc3)CC2)n1 | 8.03%
25 | O=c1[nH]c(-c2ccccc2)c(-c2ccccc2)[nH]1 | 1.68%
26 | Cc1ccc(NC(=O)c2cc(-c3ccc(C)o3)nc3ccccc23)nc1 | 56.2% (active)
27 | CC1(C)NC(=O)N(CC(=O)Nc2cc(C(F)(F)F)cc(C(F)(F)F)c2)C1=O | -2.94%
28 | CN(C(=O)COC(=O)c1cc(=O)[nH]c2ccccc12)C1CCCCC1 | 1.49%
